# An excerpt weighted towards active compounds, which were near 1.3% of everything screened.
# LYPLA2 counter: counter-screen for PME1 inhibitors: inhibitors of human LYPLA2; recombinant LYPLA2, FP-Rh probe fluorescence polarization; inhibition, % at 5.9 µM; 0.38% of 320,000 active; AID 2177;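 active means inhibition above the screen-wide mean plus 3 SD, limit set per campaign, cut at about 26% in these data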
# Fam108B inh: Fam108B inhibition, counter-screen for RBBP9 inhibitors; AID 1947; inhibition, % at 9.51 µM; recombinant Fam108B, FP-Rh probe fluorescence polarization; 0.33% of 300,000 active;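 active means inhibition above the screen mean inhibition plus 3 SD, computed separately per campaign, cut at about 18% in these data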;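 further: inhibitors lower polarization as less probe binds the enzyme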
# LYPLA1 counter: counter-screen for PME1 inhibitors: inhibitors of human LYPLA1. 0.16% of 320,000 active. recombinant LYPLA1, FP-Rh probe fluorescence polarization. inhibition, % at 5.9 µM. O75608;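 active means inhibition above the mean of all tested compounds plus 3 SD, set per campaign, cut at about 14% in these data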;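 further: inhibitors block serine hydrolase probe labeling of LYPLA1 so polarization falls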
# Target sequence (O75608 whole entry, looked up): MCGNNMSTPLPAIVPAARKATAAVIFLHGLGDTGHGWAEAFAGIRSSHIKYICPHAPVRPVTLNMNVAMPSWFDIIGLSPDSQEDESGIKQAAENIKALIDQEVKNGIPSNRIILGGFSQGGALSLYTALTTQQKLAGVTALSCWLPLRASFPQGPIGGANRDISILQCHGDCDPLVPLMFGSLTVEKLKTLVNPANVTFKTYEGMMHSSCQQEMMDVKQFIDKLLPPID
# PREPL inh: inhibitors of human prolyl oligopeptidase-like enzyme PREPL; Q4J6C6; recombinant PREPL, fluorescence polarization activity-based probe; inhibition, % at 5.96 µM; 0.68% of 320,000 active; AID 2751
# PME-1 primary: PME-1 (human) inhibition; Q9Y570; recombinant PME-1, FP-Rh probe fluorescence polarization; inhibition, % at 5.9 µM; 0.53% of 320,000 active;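 active means inhibition above the campaign mean of all compounds plus 3 SD, cut at about 26% in these data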;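 further: competitive labeling of PME-1 active site by serine hydrolase directed probe; inhibitors block probe labeling so polarization falls and inhibition rises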
# Target sequence (Q9Y570 whole entry, looked up): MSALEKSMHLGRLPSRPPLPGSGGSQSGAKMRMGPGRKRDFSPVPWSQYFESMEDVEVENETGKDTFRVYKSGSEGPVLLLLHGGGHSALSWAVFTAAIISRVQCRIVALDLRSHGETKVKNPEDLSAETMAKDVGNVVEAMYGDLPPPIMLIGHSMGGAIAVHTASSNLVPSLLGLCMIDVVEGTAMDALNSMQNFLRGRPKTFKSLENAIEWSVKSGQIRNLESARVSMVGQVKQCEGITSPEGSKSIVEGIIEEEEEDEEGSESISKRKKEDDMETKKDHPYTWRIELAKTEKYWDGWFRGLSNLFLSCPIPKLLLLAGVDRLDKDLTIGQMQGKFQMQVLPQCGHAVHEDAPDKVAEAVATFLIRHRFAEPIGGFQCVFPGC
# PREPL confirm: human PREPL inhibition, confirmation; shares compounds with PREPL inh; recombinant PREPL, fluorescence polarization activity probe; inhibition, % at 5.96 µM; 67% of 2,000 active; AID 2803
# Hits are given with their value; – = inactive; · = no result given; ! = not confirmed by another sample. Unless noted, no stated cut-off is given here; in the data, active means inhibition above about 43%; inactive means the rest.
SMILES,LYPLA2 counter,Fam108B inh,LYPLA1 counter,PREPL inh,PME-1 primary,PREPL confirm
Cc1cc(C)cc(N(CCC#N)C(=O)COC(=O)CCc2c[nH]c3ccccc23)c1,–,·,–,46,–,–
C[C@H](CO)N1C[C@H](C)[C@@H](CN(C)Cc2ccncc2)Oc2c(NS(=O)(=O)c3ccc(Cl)cc3)cccc2C1=O,·,·,·,48,·,45
CCN(CC)c1ccc(-c2nn3c(-c4n[nH]c5c4CCC5)nnc3s2)cc1,–,–,–,79,–,68
COc1ccccc1Nc1ccc(N)cc1,–,–,–,84,–,–
CCc1ccccc1NC(=O)CN1CCN(C(=O)c2cccc(-n3cnnn3)c2)CC1,–,·,–,65,–,–
COc1cccc(N2CCN(c3ncnc4c3[nH]c3ccc(F)cc34)CC2C)c1 (centres undefined),–,–,–,49,28,47
CC(=O)c1cccc(NS(=O)(=O)c2c(C(=O)N3CCOCC3)c(C)n(C)c2C)c1,–,–,–,–,–,·
C/C(=N\NC(=O)C1CCCN(S(=O)(=O)c2ccccc2)C1)c1ccncc1 (centres undefined),–,–,–,43.2,–,–
O=C(C1CCCN(S(=O)(=O)c2cccc3nonc23)C1)N1CCN(c2ccccc2Cl)CC1 (centres undefined),–,–,–,47,–,–
O=C1NN(c2ccccc2)C(=O)/C1=C/c1ccc(-c2ccc(C(=O)O)cc2)o1,–,–,–,–,–,·
COc1cc2[nH]c3c(Cl)ncnc3c2cc1OC,–,–,–,–,–,·
O=C(O)c1sccc1Oc1ccc(NS(=O)(=O)c2ccccc2)cc1,–,–,–,–,–,·
O=C(c1cc([N+](=O)[O-])ccc1N1CCCC1)N1CCCCC1,–,–,–,–,–,·
COc1ccccc1-c1nnc2sc(-c3ccc(N(C)C)cc3)nn12,–,–,–,52,–,48
COc1ccc(/C=C2/SC(=S)N(CC(=O)O)C2=O)cc1OCc1ccc(Cl)cc1,–,–,–,66,–,67
Cc1ccc(C2=CC(c3ccc(N(C)C)cc3)n3nnnc3N2)cc1 (centres undefined),–,–,–,58.7,–,54.2
CN(C)c1ccc(/C=C/C(=O)c2ccc3c(c2)OCO3)cc1,–,·,–,52,–,–
CN1CCN(CCCNCc2cn(CCC#N)c3ccccc23)CC1,–,–,–,49.1,–,–
CCCSCCCNC(=O)CN1C(=O)COc2ccc(S(=O)(=O)N3CCCC3)cc21,–,–,–,–,–,·
O=C1OC[C@@H]2CCCN2C(=O)[C@H](CC(=O)N(CCO)Cc2ccccc2)C/C=C\C[C@H]1Cc1ccc(F)cc1,·,·,·,51,·,–
O=C(CCNS(=O)(=O)c1ccc2nsnc2c1)N1CCN(c2ccncc2)CC1,·,·,·,–,·,·
Cc1c(/C=N/Nc2nc3ccccc3[nH]2)c2ccccc2n1C,–,–,–,45,–,–
O=C(c1ccc(-c2ccccc2)cc1)c1ccccc1C(=O)N1CCOCC1,–,–,–,45.7,–,–
CCc1ccc(OCC(=O)N/N=C2\CC(=O)c3ccccc32)cc1,–,–,–,54.1,–,–
CN1CCN(c2ccc(NC(=O)c3cc4ccccc4o3)cc2)CC1,–,–,–,–,–,·
SMILES,LYPLA2 counter,Fam108B inh,LYPLA1 counter,PREPL inh,PME-1 primary,PREPL confirm
Cc1nn(CC(=O)Nc2ccc(N3CCOCC3)cc2)c(C)c1[N+](=O)[O-],·,·,·,–,·,·
Cn1c(O)c(C2=c3ccccc3=NC2=O)[nH]c1=S,–,–,–,–,–,·
CN(CC(=O)Nc1cccc(F)c1)C(=O)c1cccc(S(=O)(=O)N2CC3(C)CC2CC(C)(C)C3)c1 (centres undefined),–,–,–,–,–,·
O=C(Nc1ccccc1C(=O)O)c1ccc(Br)c(S(=O)(=O)NCc2ccccc2)c1,–,–,–,–,–,·
CCOc1ccc(CCNC(=O)c2ccc3c(=O)[nH]c4c(C(=O)NC(C)C)sc(=S)n4c3c2)cc1,–,–,–,55,–,79
O=C(CC1SCCNC1=O)Nc1cccc([N+](=O)[O-])c1 (centres undefined),–,–,–,–,–,·
Cc1[nH]c(C)c(S(=O)(=O)NCCc2ccc(S(N)(=O)=O)cc2)c1C(=O)N1CCCC1,–,–,–,53.9,–,–
Cc1c(C(=O)N2CCN(Cc3ccc4c(c3)OCO4)CC2)sc2ncnc(N3CCN(c4ccccc4)CC3)c12,–,–,–,45,–,48
CN(C)c1ccc(/C=N/NC(=S)NCc2ccccc2)cc1,–,–,–,51,–,55
C#CCOCCOCCOCCNc1nc(N2CCN(C(=O)[C@H](CCCN=C(N)N)n3cc(C(N)[C@H](C)CC)nn3)CC2)nc(N2CCN(C(=O)[C@H](CCCN=C(N)N)n3cc(C(N)[C@@H](C)CC)nn3)CC2)n1 (some centres undefined),·,·,·,44,·,–
CC(C)CSC1=NSC2=NC(=O)/C(=C\c3ccccc3)C(=N)N12,–,–,–,–,–,·
CCN1C(=O)[C@@H]2Cc3c([nH]c4ccccc34)C(c3ccc(OC)cc3)N2C1=S (some centres undefined),–,–,–,–,–,·
Cc1cccc(Nc2nnc(SC/C(O)=C(\C#N)c3nc4ccccc4[nH]3)s2)c1,–,–,–,–,–,·
Cn1/c(=N\NC(=O)c2ccccc2Cl)sc2ccccc21,–,–,–,–,–,·
CC(C)(C)c1ccc(C(=O)N2CCNCC2)cc1,–,–,–,–,–,·
Cc1ccc(C(CNS(=O)(=O)c2ccc(Cl)cc2)N2CCN(C)CC2)cc1 (centres undefined),–,–,–,–,–,·
COc1cc(/C=N/N=C(N)N)ccc1OCc1ccccc1Cl,–,–,–,49,–,48
COC(=O)c1sccc1S(=O)(=O)NCc1ccc(S(N)(=O)=O)cc1,–,–,–,–,–,·
CC(NC(=O)c1ccco1)C(=O)N1CCN(c2ccccc2)CC1 (centres undefined),–,–,–,–,–,·
COc1ccc(-c2nc(N)ncc2-c2csc(C)n2)c(O)c1OC,–,–,–,–,–,·
Fc1ccc(-n2cc(CNCCc3cccnc3)c(-c3ccccc3Cl)n2)cc1,–,–,–,–,–,·
CC(C)(C)[C@H]1COC(=O)[C@@H](Cc2ccc(F)cc2)CC/C=C/C[C@@H](CC(=O)N[C@H](CO)Cc2ccccc2)C(=O)N1,·,·,·,47.2,·,–
CCc1ccc(NS(=O)(=O)c2ccc(OC)c3ncccc23)cc1,–,–,–,–,–,·
Nc1cc(F)ccc1N1CCCCCC1,–,–,–,43.2,–,–
CSc1ccc(NC(=O)NCCCN2CCN(c3ccccc3F)CC2)cc1,–,–,–,43.3,–,–
Cc1nn(-c2ccccc2)c(N)c1N=Nc1cccnc1,–,–,–,–,–,·
Cc1ccc(NC(=O)CN2C(=O)S/C(=C\c3ccc(-c4cccc(C(=O)O)c4C)o3)C2=O)cc1,–,–,–,–,–,·
CCOC(=O)c1[nH]c2ccc(Cl)cc2c1NC(=O)/C=C/c1ccc2c(c1)OCO2,–,–,–,–,–,·
CC(=O)N1CCN(c2ccc(OC[C@H]3CO[C@](Cn4ccnc4)(c4ccc(Cl)cc4Cl)O3)cc2)CC1,–,–,–,60.8,–,64.1

# Bioassay records deposited in PubChem by The Scripps Research Institute Molecular Screening Center.
